MIN6 prolif-1: inducers of MIN6 beta-cell proliferation, primary screen, ATP luminescence, uHTS. MIN6 cells proliferation, ATPlite luminescence, 48 h; cells starved in 0.2% serum; 100% = growth in 10% serum. actives 0.29% (n = 330,000). proliferation, % at 10 µM. AID 2380, 2010;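 active = compounds whose signal lies at least 3.5 SD above the mean of all wells on their plate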;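 also: 0% = DMSO-treated cells in low-serum medium and 100% = 10% serum control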
HDAC3 inhib: HDAC3 deacetylase inhibitors, primary screen, biochemical, fluorescence, cell-free homogeneous; Histone deacetylase 3 (Homo sapiens), O15379; recombinant HDAC3, fluorogenic peptide/trypsin coupled; inhibition, % at 8.3 µM; actives 0.15% (n = 320,000); AID 2718, 2010; in the data active = inhibition above about 26%, passing the limit was not always enough
Target sequence (O15379 whole entry, looked up): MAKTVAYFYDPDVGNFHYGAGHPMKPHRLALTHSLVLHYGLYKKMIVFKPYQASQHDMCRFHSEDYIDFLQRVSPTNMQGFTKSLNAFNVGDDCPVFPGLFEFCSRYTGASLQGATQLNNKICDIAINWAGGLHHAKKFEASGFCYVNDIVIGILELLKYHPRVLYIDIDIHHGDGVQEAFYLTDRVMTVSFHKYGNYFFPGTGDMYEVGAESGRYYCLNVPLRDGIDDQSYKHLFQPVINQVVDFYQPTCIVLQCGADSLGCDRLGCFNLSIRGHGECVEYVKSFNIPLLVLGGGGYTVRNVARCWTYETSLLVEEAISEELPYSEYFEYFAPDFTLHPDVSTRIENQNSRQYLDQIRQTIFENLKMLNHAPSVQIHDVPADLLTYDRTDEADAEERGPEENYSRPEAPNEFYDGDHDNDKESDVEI
V-ATPase pH: regulators of yeast V-ATPase proton pumping, primary screen, pHLuorin cytosolic pH fluorescence; actives 0.37% (n = 350,000); response, % at 10 µM; AID 504577, 2011; S. cerevisiae; in the data active = response mostly above about 7.3%, no sharp cut-off; inactive = mostly below about 5.4%; also: actives read high
Rtt109 Vps75: inhibitors of C. albicans Rtt109/Vps75 HAT, primary screen, biochemical, ThioGlo CoA-SH fluorescence, plate reader; purified Rtt109/Vps75, 4 h; inhibition, % at 34.9 µM; actives 0.16% (n = 330,000); AID 540336, 2011;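 active = inhibition of at least 50% in every replicate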
DAGLB inhibitor: DAGLB lipase inhibitors, primary screen, biochemical, fluorescence, HTS; Diacylglycerol lipase-beta (Homo sapiens), Q8NCG7; actives 0.059% (n = 340,000); inhibition, % at 5.17 µM; HEK293T DAGLB membrane lysate, EnzChek fluorogenic substrate; in the data active = inhibition above about 34%;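 also: 0% = enzyme with vehicle and 100% = wells lacking enzyme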
MIN6 prolif-2: inducers of beta-cell proliferation in MIN6, confirmation, MIN6 cells, mouse. ATPlite luminescence, 48 h; cells kept in 0.2% serum; scaled between 0.2% and 10% serum. proliferation increase, % at 50 µM. 920 tested, under 10 active. shares compounds with MIN6 prolif-1;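 active = proliferation increase above 40% at any of the four tested concentrations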
An asterisk follows results filed as active; . = no result shown. Shown are actives, neighbours in structure and some others; about 0.96% of the full set was active somewhere.

SMILES | MIN6 prolif-1 | HDAC3 inhib | V-ATPase pH | Rtt109 Vps75 | DAGLB inhibitor | MIN6 prolif-2
COc1ccccc1NC(=O)C1CCN(S(C)(=O)=O)CC1 | -2 | -1 | -3 | 7 | -5 | .
CCN(C(=O)CSc1ncccn1)c1c(N)n(Cc2ccccc2)c(=O)[nH]c1=O | 16* | . | -1 | -1 | 0 | -2
COc1ccccc1NC(=O)c1ccccc1S(=O)(=O)c1ccc([N+](=O)[O-])cc1 | 7 | -1 | -1 | 6 | 1 | .
CCC1(c2ccc(Cl)cc2)NC(=O)N(CC(=O)NCc2ccc(F)cc2)C1=O (stereo not given) | -3 | 1 | 4 | -8 | 2 | .
COC1CCCN(Cc2nc(Cc3ccccc3F)no2)C1 (stereo not given) | -4 | 2 | 4 | 11 | -1 | .
Cc1cc(C)n2ncc(C(=O)Nc3ccc(Cl)c(Cl)c3)c2n1 | -3 | -1 | -2 | 9 | -4 | .
CCC(C(=O)NCCCN1CCOCC1)n1c2ccccc2c2nc(=O)cc(C)n21 (stereo not given) | 2 | 2 | 0 | -4 | 0 | .
CCCc1c2ccccc2nc2ccccc12 | 7.2* | -12 | -1 | -10 | -2 | -6
COc1cc(CC(=O)NCCCc2ccccc2)cc(OC)c1OC | 6.0* | -1 | -1 | 2 | 2 | -2
N#Cc1c2c(c(NCCN3CCOCC3)n3c1nc1ccccc13)CCCC2 | 7.5* | -8 | -1 | -65 | 1 | 5
C1CCN(c2nc3nonc3nc2N2CCCC2)C1 | 1 | -3 | 3 | -3 | -3 | .
CN(C)C(=O)CN1C(=O)C2CC=C(Cl)CC2C1=O (stereo not given) | -1 | -2 | 5 | -1 | 2 | .
CCOc1ccc(C(=O)NCC(=O)OCc2c(C)noc2C)cc1OCC | -2 | -1 | 13* | 2 | -2 | .
Cc1c(N=c2c(=O)c3ccccc3c2=O)c(=O)n(-c2ccccc2)n1C | -3 | 7 | . | . | . | .
O=C1c2ccccc2-c2cccc(C(=O)N3CCCCCC3)c21 | 0 | -4 | 1 | 9 | 0 | .
COc1ccc(CCn2c(=N)c(S(=O)(=O)c3ccc(C)cc3)cc3c(=O)n4ccccc4nc32)cc1 | 13* | -3 | 0 | -3 | 4 | -3
CC1CCN(C(=O)c2ccc3c(c2)NC(=O)/C(=C/c2ccccc2)S3)CC1 | -7 | 3 | -2 | 2 | 4 | .
COc1ccc(C(=O)COC(=O)c2cc([N+](=O)[O-])ccc2N2CCOCC2)c(OC)c1 | 12* | 1 | 3 | -3 | -4 | 3
CCCC[n+]1c(C)sc2ccc(C)cc21 | -6 | 3 | 0 | 4 | 1 | .
COc1ccc(NC(=O)C2CCN(S(=O)(=O)c3ccc(Cl)c(C(F)(F)F)c3)CC2)cn1 | . | . | -1 | . | -1 | .
C[C@@]12CC(=O)NC1N(C(=O)c1cccc(C(F)(F)F)c1)C(c1ccccc1OC(=O)c1cccc(C(F)(F)F)c1)C2 (stereo not given in full) | -2 | 42* | 0 | 4 | 0 | .
CC(C)(CO)NCc1cccs1 | -2 | -6 | 1 | -3 | 0 | .
CCN(CC)S(=O)(=O)c1cc(OC)c(Cl)cc1OC | 7.8* | -2 | -2 | 1 | -2 | -1
COC(=O)c1ccccc1NC(=O)CSc1ccc(C)cc1 | 7.3* | -5 | 0 | -4 | -10 | -6
CCOC(=O)c1ccccc1OCc1cc(/C=N/n2cncn2)ccc1OC | 7.8* | -9 | 0 | 9 | 0 | 2
SMILES | MIN6 prolif-1 | HDAC3 inhib | V-ATPase pH | Rtt109 Vps75 | DAGLB inhibitor | MIN6 prolif-2
O=C(CCC1CCCC1)N1CCN(C(=O)C2CC2)CC1 | -2 | -4 | 3 | 4 | -2 | .
CSc1cccc(NC(=O)CNC(=O)C2CCCCC2)c1 | 11* | 1 | 1 | -3 | -1 | -1
CCC[C@@H](NS(=O)(=O)c1ccc(C)cc1)C(=O)Oc1ccc2c3c(c(=O)oc2c1)CCC3 | 0 | -7 | -4 | 3 | -4 | .
CN(C)c1ccc(N=Nc2ccccc2C(=O)OCC(=O)NC2CCCC2)cc1 | -3 | 0 | -3 | -3 | 33 | .
Cc1ccc(N(CC(=O)NC2CCCC2)C(=O)CCC(=O)Nc2nccs2)c(C)c1 | 21* | 1 | 2 | 3 | 3 | -1
COCCNC(=O)c1ccc(C)cc1C | 7.9* | 3 | -1 | -13 | -1 | 1

Screens (PubChem)
